Laboratory results taken from ChEMBL document CHEMBL3988442, “University of Dundee, Small-Polar-MMV Screening Library” (2021).
“And” between values parts separate entries of the source, which are not always exact repeats. Equal values may be shown once. About 1,200 (3.2%) of roughly 38,000 compounds showed an effect of 50% or more. The median lay at about -58%. This excerpt belongs to a sample that is enriched for strong results.

Test system: Plasmodium falciparum
Assay: Calibr Malaria Delayed Death Assay SOP
Format: functional, organism-based
Parameters: scale not given: in the data most compounds retested in dose-response had high values
Conditions: concentration 4.99e-06 (unit not given; other assays of the set use mol/L)

Compound | Percent Effect [%] | Percent Effect (4.99 µM)
CCN(CC)C(CNCc1ccc(O)cc1)c1ccco1 (stereo not given) | 37.38 | –
Cc1nc(CN2CCC3(CCN(Cc4cnn(C)c4)CC3)C2=O)cs1.O=C(O)C(F)(F)F.O=C(O)C(F)(F)F | -122 | –
Cc1nn(C)c2c(N3CCC(C)CC3)nc(C3CC3)nc12 | -7.534 | –
Cc1cc2ccccc2n1CCC(=O)NCCN(C)S(C)(=O)=O | -87.62 | –
CCNc1ccnc(CN2CCCC2C(=O)Nc2nccs2)c1 (stereo not given) | 94.9 | –
CCc1nc(C(=O)N(CC)CC(=O)Nc2cc(Cl)ccc2C)c[nH]1 | -127.3 | –
COc1cccc(CN(C)Cc2nc(C(C)C)no2)c1 | -65.15 | –
Cc1cc(-n2cccn2)ccc1CN1CCC(O)(CN2CCCCC2)C1 (stereo not given) | 60.7 | –
CC(C)(C)C(=O)N1C[C@H](c2ccsc2)[C@H]2CN(Cc3cccs3)CC[C@H]21.Cl | 27.72 | –
COc1ccc(-n2cccn2)c(CN2CCOCC(CN(C)C)C2)c1 (stereo not given) | 78.01 | –
CC(c1ccc(S(C)(=O)=O)cc1)N(C)C(=O)c1ccccc1I (stereo not given) | -43.05 | –
Cn1c2c(c(=O)n1C)CN(C(=O)c1cccc(F)c1)CCC2 | -64.91 | –
COC[C@H]1CN(CC2CC2)C(=O)[C@@H]2CCN(Cc3ccoc3)CC[C@H]12.O=C(O)C(F)(F)F | -86.79 | –
COC(=O)c1cccc(C(=O)NCc2ccc3c(c2)CCCN3C)c1 | -12.04 | –
COc1ccc(CC(C)(O)CNC(=O)c2cccs2)cc1 (stereo not given) | 88.99 | –
CC(C)n1c(=O)c2ccccc2n(CCN(C)C)c1=O.Cl | 33.53 | –
CN(C)C[C@@H]1CN(Cc2ccccc2C#N)C[C@@H]1CO | -49.24 | –
COCC(=O)N1CCC2(CC1)CN(c1ccccn1)CCO2.O=C(O)C(F)(F)F | -99.25 | –
c1cncc(NCCNC2CCSCC2)c1 | -16.36 | –
CCC1=NN2C(=N)/C(=C\c3cccn3-c3ccc(Cl)cc3)C(=O)N=C2S1 | 17.01 | –
CC(NC(=O)C1CN(c2ncnc3c2nnn3C)C1)c1ccccc1 (stereo not given) | -135.3 | –
CS(=O)(=O)CCNC(=O)Nc1sc2ccccc2c1Cl | -106.1 | –
CCCNCc1cn(Cc2ccccc2)nc1-c1cccnc1.Cl | 57.61 | –
Cc1ncsc1CNCC(C)c1nc2ccccc2o1 (stereo not given) | -88.91 | –

Compound | Percent Effect [%] | Percent Effect (4.99 µM)
Cc1nc2ccccc2nc1CN1CCCC1c1c(C)nn(C)c1C (stereo not given) | 56.82 | –
O=C(O)C(F)(F)F.c1cnc(N2CCCC3(COCCN(CC4CC4)C3)C2)nc1 (stereo not given) | 37.44 | –
COC(=O)CC(C1=Cc2ccccc2OC1)c1oc(C)cc(=O)c1O (stereo not given) | -54.1 | –
O=C(NCCc1ccccc1)NCCN1CCC(c2cccs2)CC1 | 76.7 | –
CCS(=O)(=O)Nc1cnn(Cc2cccc(Cl)c2)c1 | -156.5 | –
Cc1cc(N2CCC(O)CC2)nc(C)n1 | -73.43 | –
COc1ccc(C)cc1NC(=O)Nc1cnc(N2CCCC2)nc1 | -31.15 | –
Cc1cc(NC(=O)C2CN(Cc3ccccc3)CCO2)ccn1 (stereo not given) | -48 | –
O=C(CN1CCC(c2nnc(C(F)(F)F)o2)CC1)Nc1cccc(Cl)c1 | -52.49 | –
CCN(Cc1cnn(CC)c1)Cc1c(Cl)cncc1Cl | -11.88 | –
CN1CCN(C(=O)N2CCCC(c3nccn3CC3CCC3)C2)CC1 (stereo not given) | -95.73 | –
O=C(CC1NC(N2CCc3ccccc32)=NC1=O)Nc1ccccc1 (stereo not given) | -56.07 | –
CCC(NC(N)=O)c1ccccc1OCC(=O)N1CCCC1 (stereo not given) | -42 | –
CCOc1cccc(COC(=O)c2cc(C)on2)n1 | -20.94 | –
CC1CCCCN1CCNC(=O)c1ccn(-c2ccc(F)cc2)n1 (stereo not given) | 33.02 | –
COc1cccc(CNCCNS(=O)(=O)Cc2ccccc2)c1 | 54.45 | –
CC(=O)N1[C@H](Cn2cncn2)C[C@@H]2CN(Cc3nccs3)CC[C@@H]21 | -179.2 | –
CS(=O)(=O)NCC1CCCN(Cc2ccc(F)c3cccnc23)C1 (stereo not given) | 9.25 | –
Cc1cnn(CCNCC(O)c2ccc(C(F)(F)F)cc2)c1 (stereo not given) | 71.82 | –
Cl.NC(=O)N1CC2(CCNCC2)c2cc(Cl)ccc21 | -64.91 | –
Cc1nccn1CCCN1CCC(c2nccn2CC2CCC2)CC1 | -43.9 | –
Fc1ccc(C2CN(CCc3ccncc3)CCO2)cc1 (stereo not given) | -59.94 | –
CC(=O)Nn1ccc2c(nnc3c(-c4ccc(F)cc4)cnn32)c1=O | -66.29 | –
N#Cc1ccc(OCC(O)CN2CCc3cncnc3C2)cc1 (stereo not given) | -94.24 | –

Compound | Percent Effect [%] | Percent Effect (4.99 µM)
CCc1nnc2n1CCN(Cc1nc3c(F)cccc3[nH]1)C2 | -34.12 | –
COc1cc(CNCc2ccc(C(C)O)cc2)cc2c1OCO2 (stereo not given) | 7.669 | –
O=C(O)C(F)(F)F.OCCN1CCC(F)(F)C2(CCN(c3cnccn3)C2)C1 (stereo not given) | -58.35 | –
CC(C)Oc1ccccc1-c1cc(CN)ccc1F | 60.74 | –
CCc1ccc(C2c3nc[nH]c3CCN2Cc2nccn2CC)nc1 (stereo not given) | 89.79 | –
CC(C)(C)C(=O)NCc1nccn1CCc1ccccc1 | 10.03 | –
Cn1cncc1CN1CCC2(CC1)CCN2c1ncccn1 | -81.78 | –
CC(C)NC(=O)N1CC[C@@H](N(C)C)[C@@H]1Cc1ccccc1.O=C(O)C(F)(F)F | 14.09 | –
O=C(CCNS(=O)(=O)c1ccccc1F)NCc1ccoc1 | -33.2 | –
Cc1cccn2cc(CNCc3cccc4c3OCCCO4)nc12 | 52.57 | –
Cc1n[nH]cc1CNC1(Cc2ccc(Br)cc2)CCCCC1 | 36.65 | –
COc1cccc(-c2n[nH]cc2CNC2CCN(C3CC3)CC2)c1.Cl | 18.36 | –
CN1CCN(c2nccc(-c3cncnc3C3CCCCC3)n2)CC1 | 60.54 | –
O=C(O)C(F)(F)F.O=C(O)c1cc(NS(=O)(=O)c2ccc(Cl)s2)ccc1N1CCOCC1 | -83.84 | –
Cc1c(C(=O)N2CCCC2c2cnn(C)c2)cnn1-c1ccccc1 (stereo not given) | -71.93 | –
COc1ccccc1C(=O)Nc1nc2c(s1)CN(S(=O)(=O)C1CC1)CC2 | -86.55 | –
CC(C)c1n[nH]c(C(=O)Nc2ccncc2)c1Br | -170.8 | –
Cc1cccc(CN2CC3(CCN(C(=O)C4CC4)CC3)OCC2=O)n1 | -86.74 | –
CC1=Nc2c(c(=O)[nH]n2C2CCCC2)C(c2cccnc2)S1 (stereo not given) | – | -22.61% and -27.75%
Cl.Cl.O=C([C@H]1CCCN1)N1CC2(CCNCC2)c2cc(Cl)ccc21 | 58.74 | –
c1csc(COC[C@H]2CCC[C@]23CN(Cc2ccoc2)CCO3)n1 | 34.38 | –
CC(=O)N1CCCN(S(=O)(=O)c2cc3ccccc3o2)CC1 | -136.3 | –
